According to ChEMBL document CHEMBL4513146, “CO-ADD screening of Karazin Kharkiv National University (Ukraine) compounds”:
Potency and affinity values are given separately.

Key:
Staphylococcus aureus = settings: Concentration 32 ug.mL-1;; ASSAY_TEST Inhibition of Bacterial Growth; detection method Absorption (OD600); MEDIA CAMHB; plate type 384well; NBS; CORNING #3640; time 18 hr
Escherichia coli = settings: Concentration 32 ug.mL-1;; ASSAY_TEST Inhibition of Bacterial Growth; detection method Absorption (OD600); MEDIA CAMHB; plate type 384well; NBS; CORNING #3640; time 18 hr

In the case of O=c1n(Cc2cccc(Cl)c2)nc2ccc(-c3ccccc3)nn12, the Inhibition (Staphylococcus aureus) is reported as 13.35% and the Inhibition (Escherichia coli) is reported as 0.79%.
COc1ccc(OC)c(NC(=O)Cn2nc3ccc(-c4ccc(C)cc4)nn3c2=O)c1 was tested, and the Inhibition (Staphylococcus aureus) was -7.96% and the Inhibition (Escherichia coli) was -11.89%.
With Cc1ccc(-c2ccc3nnc(CCC(=O)NCc4ccc(C(F)(F)F)cc4)n3n2)cc1C the Inhibition (Staphylococcus aureus) was 17.72% and the Inhibition (Escherichia coli) was 1.8%.
In the case of N#Cc1cccc(NC(=O)Cn2nc3c(Oc4ccccc4)nccn3c2=O)c1, the Inhibition (Staphylococcus aureus) is reported as 10.16% and the Inhibition (Escherichia coli) is reported as -2.65%.
CCc1ccccc1Sc1nccn2c(=O)n(CC(=O)Nc3cccc(Br)c3)nc12 was tested, and the Inhibition (Staphylococcus aureus) was 8.83% and the Inhibition (Escherichia coli) was 2.3%.
For O=S(=O)(c1ccc2nncn2c1)N(Cc1ccccc1F)c1ccc2c(c1)OCCO2, the Inhibition (Staphylococcus aureus) was 5.05% and the Inhibition (Escherichia coli) was -6.13%.
Cc1c(Cl)cccc1-n1ccn2c(=O)n(Cc3c(F)cccc3Cl)nc2c1=O gave an Inhibition (Staphylococcus aureus) of -0.05% and an Inhibition (Escherichia coli) of -8.85%.
Compound CSc1cccc(NC(=O)Cn2nc3c(SCc4ccc(Cl)cc4)nccn3c2=O)c1 has an Inhibition (Staphylococcus aureus) of -9.65% and an Inhibition (Escherichia coli) of -9.35%.
For Cc1ccccc1N1CCN(c2nccn3c(=O)n(CC(=O)NCc4cc(F)cc(F)c4)nc23)CC1, the Inhibition (Staphylococcus aureus) was 9.65% and the Inhibition (Escherichia coli) was -0.75%.
With Cc1ccc(Cl)cc1NC(=O)Cn1nc2c(SC3CCCCC3)nccn2c1=O the Inhibition (Staphylococcus aureus) was 6.67% and the Inhibition (Escherichia coli) was -3.22%.
With CN(Cc1ccccc1)C(=O)CSc1nnc2c3cc(-c4ccccc4)nn3ccn12 the Inhibition (Staphylococcus aureus) was 11.08% and the Inhibition (Escherichia coli) was -11.2%.
COc1ccc(Cl)cc1NC(=O)CSc1nc2ccccc2n2cnnc12 gave an Inhibition (Staphylococcus aureus) of 12.82% and an Inhibition (Escherichia coli) of 5.77%.
Work on CCCN(C)c1nccn2c(=O)n(CC(=O)Nc3cccc(Cl)c3F)nc12 yielded an Inhibition (Staphylococcus aureus) of 4.66% and an Inhibition (Escherichia coli) of 0.13%.
In the case of CN(C(=O)Cn1nc2nc(Nc3ccc(F)cc3)ccn2c1=O)c1ccccc1, the Inhibition (Staphylococcus aureus) is reported as -13.79% and the Inhibition (Escherichia coli) is reported as -1.66%.
With COc1ccc(NC(=O)c2ccc3nn(CC(=O)Nc4ccc(S(C)(=O)=O)cc4)c(=O)n3c2)cc1 the Inhibition (Staphylococcus aureus) was 11.72% and the Inhibition (Escherichia coli) was -6.83%.
In the case of CCc1ccc(NC(=O)Cn2nc3cc(C)nc(Nc4ccc(C)c(F)c4)n3c2=O)cc1, the Inhibition (Staphylococcus aureus) is reported as -14.67% and the Inhibition (Escherichia coli) is reported as -1.11%.
With CCN(C(=O)Cn1nc2cc(C)nc(Nc3ccc(C)c(F)c3)n2c1=O)c1ccccc1 the Inhibition (Staphylococcus aureus) was 15.67% and the Inhibition (Escherichia coli) was -1.02%.
